HT1080 IDH1KD tx: qHTS for induction of synthetic lethality in tumor cells producing 2HG: qHTS for the HT-1080-IDH1KD cell line. HT-1080 IDH1 knockdown viability, ATP luminescence, 48 h. Potency, µM (series often up to 46.1 µM), for inactives: at the highest dose activity, negative = toxicity, actives largely listed as cytotoxic. 2% of 360,000 active. AID 686971, 2013;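 note: potency is the fitted concentration of half-maximal effect; 0% = DMSO wells and -100% = cell-free medium wells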
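Cytotoxicity counter-line: IDH1KD HT-1080, 48 h, CellTiter-Glo. Curves classed by r2, magnitude and activity.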
DT40 TDP1 CPT: qHTS for Inhibitors of human tyrosyl-DNA phosphodiesterase 1 (TDP1): qHTS in cells in presence of CPT; chicken DT40 Tdp1-/-;hTDP1 cells + 20 nM CPT, ATP luminescence, 48 h; Potency, µM (doses to about 46.2 µM), for the others: at the highest dose activity change, negative = growth inhibition, most hits filed as inhibitors; 12% of 420,000 active; AID 686979, 2013; note: potency is the fitted concentration of half-maximal effect; nearly all actives have a fitted effect of over 55% in size
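Cell growth measured by CellTiter-Glo luminescence after a minimum 48 h, 37 C compound exposure with 20 nM CPT in Tdp1-knockout DT40 cells stably expressing hTDP1, seeded 400/well; qHTS titration format.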
TDP1 cell noCPT: qHTS for Inhibitors of human tyrosyl-DNA phosphodiesterase 1 (TDP1): qHTS in cells in absence of CPT; DT40 Tdp1-/- hTDP1 cells, no CPT, ATP luminescence, 48 h; 15% of 420,000 active; Potency, µM (top dose mostly 46.2 µM), without a hit: top-dose activity change, negative = growth inhibition, hits mostly inhibitors; note: potency is the fitted concentration of half-maximal effect; nearly all actives have a fitted effect of over 55% in size
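No-CPT arm: Tdp1-/-;hTDP1 DT40 cells (400/well) plus compounds, incubated ≥48 hr at 37 °C. Readout CellTiter-Glo luminescence.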
ELG1 DNA repair: qHTS screen for small molecules that inhibit ELG1-dependent DNA repair in human embryonic kidney (HEK293T) cells expressing luciferase-tagged ELG1; 2.3% of 330,000 active; AID 504467, 2011; HEK293T ELG1-luciferase reporter, luminescence, 16 h; DNA damage induced by 5-fluorouridine; Potency, µM (highest dose often 46.1 µM), for the others: at the highest dose activity change, negative = inhibition, hits mostly inhibitors; note: potency is the fitted concentration of half-maximal effect; nearly all actives have a fitted effect of over 55% in size
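5-Fluorouridine DNA damage + compound/DMSO, 2,000 cells/well, 16 h, 37 °C/5% CO2. ONE-Glo, 30 min RT, luminescence. Readout = decrease in reporter signal.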
IL-1B inflam inh: qHTS for Inhibitors of Inflammasome Signaling: IL-1-beta AlphaLISA Primary Screen. THP-1 LPS/ATP IL-1B secretion, AlphaLISA, 16 h; stronger effect = lower value. activity change, % at 57.5 µM. 4.7% of 360,000 active. AID 743279, 2014; in the data active = activity change below about -50%; inconclusive = mostly about -30% to -49%
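Secreted IL-1B measured by AlphaLISA bead assay after 16 h compound exposure of THP-1 cells; compounds (final up to 57.5 uM) added 1 h before LPS (250 ng/mL) and ATP (1.25 mM) stimulation; lower signal means less secretion.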
HT1080NT lethal: qHTS for induction of synthetic lethality in tumor cells producing 2HG: qHTS for the HT-1080-NT fibrosarcoma cell line; 1.6% of 360,000 active; Potency, µM (top dose mostly 46.1 µM), for the others: top-dose activity, negative = less viability, usual class: cytotoxic; HT-1080-NT fibrosarcoma viability, CellTiter-Glo ATP luminescence, 48 h;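 note: NT is the 2HG producing partner of a matched IDH1 knockdown line; potency is the fitted concentration of half-maximal effect; 0% = DMSO-treated cells and -100% = media-only wells without cells; nearly all actives have a fitted effect of over 55% in size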
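A 48-hour cytotoxicity screen used HT-1080-NT cells plated 2 hours before compound delivery. ATP-based CellTiter-Glo luminescence measured viability, normalized to DMSO and no-cell controls.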
An asterisk follows results filed as active; u = inconclusive; x = no result given; [ ] = another dose, or the depositor's remark. Only some compounds are listed: those with a hit (about 19% of all), similar ones and a draw of the others. Unless noted, calls come from the whole dose curve; as a rule, active = well fitted curve in the direction sought with a large enough effect; inconclusive = small, poorly fitted or top-dose-only effect, or another doubt; inactive = no such curve, though single readings can be large; an effect the other way counts as inactive or inconclusive. Unless noted, % is set by controls: 0 for no effect and ±100 for the full control effect.

SMILES	HT1080 IDH1KD tx	DT40 TDP1 CPT	TDP1 cell noCPT	ELG1 DNA repair	IL-1B inflam inh	HT1080NT lethal
Cn1ccnc1C(=O)c1cc(SCC(=O)NC2CC2)nc2ccccc12	1%	7%	5%	u	-2	0%
COC(=O)c1cc(C(=O)OCC(=O)NC(=O)c2ccccc2)cc([N+](=O)[O-])c1	17%	6%	-19%	11%	25	12%
COc1ccc(N(CC(=O)Nc2ccc(C)c(C)c2)S(=O)(=O)c2ccc(C)cc2)cc1OC	x	-6%	-17%	x	x	x
O=C(CC(=O)Nc1ccccc1[N+](=O)[O-])Nc1ccccc1[N+](=O)[O-]	-11%	-3%	-11%	0%	-64*	-1%
Oc1c(CN2CCCCC2)ccc2cccnc12	3.3µM*	1.6µM*	1µM*	x	-98*	2.1µM*
CC1(C)CC(=O)C(N=Nc2cccc([N+](=O)[O-])c2)=C(O)C1	-2%	-3%	-29%	u	0	-8%
Cc1cccc(C(=O)NCCC(=O)Nc2ccc(F)c([N+](=O)[O-])c2)c1	-5%	u	u	3%	-64*	-5%
CCOC(=O)N/N=C/c1ccccc1F	8%	15%	10%	u	4	19%
COc1cc(/C=N/NC(=O)CCn2c3ccccc3c3ccccc32)ccc1O	u	u	23µM*	u	u	u
O=C(NC(c1ccc(-c2ccccc2)cc1)c1cnccn1)C1CCN(Cc2ccc(Cl)c(Cl)c2)CC1 (centres undefined)	-4%	u	u	x	-21	-10%
Cc1cccc(NC(=O)CCC(=O)N/N=C/c2ccc(O)cc2O)c1	u	-94%	u	-20%	146	u
COc1cc2nc(=S)n3[nH]c(CCn4nc(C)cc4C)nc3c2cc1OC	u	1.6µM*	1.3µM*	u	7	u
CCN(CC)CCCNC(=O)CNC(=O)c1nn(-c2ccc(OC)cc2OC)c(=O)c2ccccc12	13%	-15%	13%	x	-25	1%
COc1cc(OC)cc(C2=Cc3ccc(OC)cc3C(CC(C)=O)N2c2ccc(C#CCCO)cc2)c1 (centres undefined)	u	u	21µM*	x	-7	u
O=C(COc1ccccc1)Nc1cccc(-c2nc3cc4ccccc4cc3[nH]2)c1	u	15µM*	21µM*	u	-85*	u
COc1ccc([N+](=O)[O-])cc1NC(=O)CSc1ccccc1	-13%	-20%	u	0%	-9	-15%
COc1ccc(-c2csc(Nc3cccc(C)n3)n2)cc1	-19%	u	u	u	-6	-19%
C=CCN(c1ccc(OC)cc1)S(=O)(=O)c1ccc(Cl)c(C(=O)OCC(=O)c2c(N)n(C)c(=O)n(C)c2=O)c1	3%	u	u	x	-8	1%
CCOC(=O)c1nc2cc3n(c(CC(C)C)c-2c1C)CC(C)=C3C	7%	21µM*	u	-25%	-2	13%
CCc1nn(CC(=O)NCc2ccco2)c(=O)c2cc3cc(F)ccc3n12	x	-1%	-2%	x	x	x
Cc1ccc(S(=O)(=O)N2C[C@H]3n4c(=O)ccc(=O)n4C[C@H](OC(=O)NCc4ccccc4)[C@@]3(O)C2)cc1	u	u	26µM*	x	0	u
OC(CN1CCOCC1)c1ccc(F)cc1 (centres undefined)	-3%	5%	-6%	6%	-10	3%
CC(OC(=O)[C@@H](NC(=O)OCc1ccccc1)C(C)C)C(=O)Nc1ccc(N2CCOCC2)cc1 (some centres undefined)	-1%	21µM*	u	x	0	-2%
Cc1oc(-c2ccc(Cl)cc2)nc1CN1CCC(C(=O)NCc2cccnc2)CC1	-18%	-3%	u	-29%	-58*	-17%
COc1cccc(C(=O)c2c(-c3ccccc3)ncc3cc(OC)c(OC)cc23)c1	-17%	u	u	u	u	-5%
SMILES	HT1080 IDH1KD tx	DT40 TDP1 CPT	TDP1 cell noCPT	ELG1 DNA repair	IL-1B inflam inh	HT1080NT lethal
COCCCNc1ccn2nc(-c3ccc(OCc4ccccc4)cc3)cc2n1	u	16µM*	u	x	20	9%
OC(CN1CCN(c2cccc(C(F)(F)F)c2)CC1)c1c[nH]c2ccccc12 (centres undefined)	u	u	23µM*	-28%	1	u
CN1C(=O)c2ccccc2Sc2ccc(NC(=O)N3CCCC3)cc21	-12%	u	u	0%	-15	-24%
CCN(CC)S(=O)(=O)c1ccc(/C=C/C(=O)O)cc1	10%	0%	-1%	2%	-3	27%
Cc1ccc(NC(=O)c2sc3ncn(Cc4cccc(F)c4)c(=O)c3c2C)c(Br)c1	x	-12%	-24%	x	x	x
O=C1c2ccccc2C(c2nnnn2-c2ccc3c(c2)OCCO3)N1Cc1cccs1 (centres undefined)	7%	u	u	x	0	10%
CC(C)c1ccc(N(CC(=O)N2CCN(Cc3ccccc3)CC2)S(C)(=O)=O)cc1	0%	-6%	u	-10%	16	-10%
O=S(=O)(NCCOCC(F)(F)C(F)F)c1ccc2oc3ccccc3c2c1	-23%	26µM*	13µM*	-4%	-19	-14%
O=C(CSc1ccc([N+](=O)[O-])cc1)Nc1ccccc1N1CCOCC1	-1%	u	21µM*	-5%	u	-8%[9.24 µM]
COc1ccc(S(=O)(=O)N2CCCCC2c2cc(C(=O)N3CCOCC3)no2)cc1 (centres undefined)	0%	-22%	-5%	x	18	u
CCN(CCCNC(=O)CSc1cc(=O)n(CC)c2ccccc12)c1cccc(C)c1	x	21µM*	21µM*	x	x	x
N=C1C(c2nc3ccccc3[nH]2)=C(O)CN1c1ccc(CC(=O)O)cc1	14%	10%	0%	5%	13	20%
CN(C)CCNc1ncnc2c1ncn2[C@H]1CN(Cc2ccc3c(c2)OCO3)C[C@@H](CO)O1	12%	-29%	-26%	x	-15	13%

Screening data from PubChem BioAssay.
